The results in this text go back to PubChem BioAssay (Tox21).

“And” between values parts separate entries of the source, which are not always exact repeats. Equal values may be shown once. The source holds several records for some structures; these can differ, active in one and inactive in another. The source made the active and inactive calls. Unless noted, calls come from the whole dose curve; as a rule, active = well fitted curve in the direction sought with a large enough effect in the repeat runs; inconclusive = weak or mixed curves; inactive = no such curve, though single readings can be large; an effect the other way counts as inactive or inconclusive.

Test [1] can be described thus: qHTS assay to identify small molecule antagonists of the glucocorticoid receptor (GR) signaling pathway - cell viability counter screen (AID 720693; note: nearly all actives have a fitted effect of over 55% in size; note: potency is the fitted concentration of half-maximal effect). (In general: In qHTS, concentration-response curves come from the screen itself.)
A short description of test [2]: qHTS assay for identifying genotoxic compounds that show differential cytotoxicity against isogenic chicken DT40 cell lines with known DNA damage response pathways - wild type cell line (AID 743012). Note: nearly all actives have a fitted effect of over 60% in size. Note: potency is the fitted concentration of half-maximal effect. The procedure, abridged:
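Luminescent ATP viability signal (CellTiter-Glo, 30 min RT) recorded after wild type DT40 cells were incubated with compounds for 40 h at 37 C/5% CO2.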

Test [3] is described as follows: qHTS assay for identifying genotoxic compounds that show differential cytotoxicity against isogenic chicken DT40 cell lines with known DNA damage response pathways - Rev3 mutant cell line (AID 743014). Note: nearly all actives have a fitted effect of over 55% in size. Note: potency is the fitted concentration of half-maximal effect.
The nature of test [4]: qHTS assay for identifying genotoxic compounds that show differential cytotoxicity against isogenic chicken DT40 cell lines with known DNA damage response pathways - Rad54/Ku70 mutant cell line (AID 743015). Note: nearly all actives have a fitted effect of over 60% in size. Note: potency is the fitted concentration of half-maximal effect.
Test [5] can be described thus: qHTS assay to identify small molecule antagonists of the androgen receptor (AR) signaling pathway - cell viability counter screen (AID 743033; note: nearly all actives have a fitted effect of over 45% in size; note: potency is the fitted concentration of half-maximal effect).
For test [6], the target named is Androgen receptor (Homo sapiens) (UniProt P10275). The test is described as follows: qHTS assay to identify small molecule agonists of the androgen receptor (AR) signaling pathway using the MDA cell line (AID 743040; note: nearly all actives have a fitted effect of over 20% in size). Summed up:
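Cell-based luciferase reporter: MDA-kb2, MMTV promoter (AR + GR response elements). 16 h compound exposure at 37C; ONE-Glo, 30 min RT, luminescence.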

Test [7] is described as follows: qHTS assay to identify small molecule antagonists of the androgen receptor (AR) signaling pathway using the MDA cell line - cell viability counter screen (AID 743041; note: nearly all actives have a fitted effect of over 45% in size; note: potency is the fitted concentration of half-maximal effect). The procedure, abridged: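 In this qHTS counter assay, fluorescence intensity after CellTiter-Fluor addition indicated viability of MDA-kb2 AR-luc cells given compounds and R1881 for 16 h at 37C.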

Test [8] has as its target Androgen receptor (Homo sapiens) (UniProt P10275). Briefly: qHTS assay to identify small molecule antagonists of the androgen receptor (AR) signaling pathway using the MDA cell line (AID 743042; note: nearly all actives have a fitted effect of over 55% in size; note: potency is the fitted concentration of half-maximal effect). Summed up: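 MDA-kb2 cells (human breast carcinoma, stably carrying an MMTV-luciferase reporter responsive to AR and GR) were plated at 3,000 cells/well and preincubated 5 hr at 37C, then given compound plus R1881 agonist for 16 h. ONE-Glo luminescence was read.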

Test [9] can be described thus: qHTS assay to identify small molecule antagonists of the thyroid receptor (TR) signaling pathway - cell viability counter screen (AID 743064). Note: nearly all actives have a fitted effect of over 50% in size. Note: potency is the fitted concentration of half-maximal effect. The procedure, abridged:
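CellTiter-Fluor readout, 30 min at 37 °C/5% CO2, following 23.5 h incubation of GH3.TRE-Luc cells with test compound and 1 nM T3 (final).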

A short description of test [10]: qHTS assay to identify small molecule antagonists of the thyroid receptor (TR) signaling pathway (AID 743065). Note: nearly all actives have a fitted effect of over 55% in size. Note: potency is the fitted concentration of half-maximal effect. The procedure, abridged:
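GH3.TRE-Luc rat pituitary cells carrying two TR response elements driving luciferase were plated for 4 h, given compound plus 1 nM T3 (final), and incubated 23.5 h at 37 C. ONE-Glo luminescence measured reporter inhibition; CellTiter-Fluor fluorescence tracked cytotoxicity.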

Test [11] in a line: qHTS assay to identify small molecule antagonists of the estrogen receptor alpha (ER-alpha) signaling pathway - cell viability counter screen (AID 743074; calls by dose curve;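 note: HEK293 cells carrying ER-alpha-UAS-bla reporter stimulated with 17beta-estradiol; nearly all actives have a fitted effect of over 45% in size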; note: potency is the fitted concentration of half-maximal effect).
Test [12] concerns thyroid hormone receptor (rat, GH3 cells). Briefly: qHTS assay to identify small molecule agonists of the thyroid receptor (TR) signaling pathway (AID 743066; calls by dose curve).
Test [13] concerns the target Estrogen receptor (Homo sapiens) (UniProt P03372). The test is described as follows: qHTS assay to identify small molecule antagonists of the estrogen receptor alpha (ER-alpha) signaling pathway (AID 743069; active = well fitted curve in the direction sought with a large enough effect in the signal ratio in the repeat runs, not every such curve was filed as active; inconclusive = weak or mixed curves, or effect the other way; inactive = no such curve, though single readings can be large or run the other way; the % refers to the signal ratio; note: potency is the fitted concentration of half-maximal effect). Summed up: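 A 17beta-estradiol challenge was applied right after compound transfer to ER-alpha-UAS-bla HEK293 cells previously kept in charcoal-stripped serum. Plates stood 18 hr at 37C and 5% CO2; fluorescence was read following 2 hr FRET substrate loading at room temperature.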

For test [14] the target is unchanged. Briefly: qHTS assay to identify small molecule agonists of the estrogen receptor alpha (ER-alpha) signaling pathway (AID 743075; calls by dose curve;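 note: HEK293 GripTite cells with ER-alpha and UAS-driven beta-lactamase reporter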).
Test [15] can be described thus: qHTS assay to identify small molecule antagonists of the estrogen receptor alpha (ER-alpha) signaling pathway using the BG1 cell line (AID 743080; calls by dose curve;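 note: BG1 cells stimulated with 17beta-estradiol alongside compound; nearly all actives have a fitted effect of over 25% in size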; note: potency is the fitted concentration of half-maximal effect). The note with it: BG1Luc4E2 ERE-luciferase antagonist mode, luminescence; activity change, negative = inhibition: at 70.3 µM (top of the series). Summed up: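 BG1-Luc-4E2 cells (endogenous full-length ER-alpha, 4xERE luciferase) hormone-starved 5 days in charcoal-stripped FBS, plated 4,000/well for 24 h, then compound plus 17beta-estradiol for 21.5 h at 37 C; ONE-Glo luminescence read.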

The nature of test [16]: qHTS assay to identify small molecule antagonists of the estrogen receptor alpha (ER-alpha) signaling pathway using the BG1 cell line - cell viability counter screen (AID 743081).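 Note: compound given together with 17beta-estradiol as the ER stimulus; nearly all actives have a fitted effect of over 45% in size.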 Note: potency is the fitted concentration of half-maximal effect.
A further test has as its target Aromatase (Homo sapiens) (UniProt P11511). Briefly: qHTS assay to identify aromatase inhibitors (AID 743083). Note: nearly all actives have a fitted effect of over 55% in size. Note: potency is the fitted concentration of half-maximal effect.
Test [17] deals with Androgen receptor (Homo sapiens) (UniProt P10275). Briefly: qHTS assay to identify small molecule antagonists of the androgen receptor (AR) signaling pathway (AID 743035; active = well fitted inhibition curve with a large enough effect in the signal ratio in the repeat runs, not every such curve was filed as active; inconclusive = weak or mixed curves, or effect the other way; inactive = no such curve, though single readings can be large or run the other way; the % refers to the signal ratio). Summed up: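 Quantitative HTS of the Tox21 10K library used HEK293 AR-UAS-bla cells stimulated with R1881 alongside compound for 16 h at 37C, followed by beta-lactamase FRET detection (LiveBLAzer B/G, 2 h, RT).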

For test [18] the target is unchanged. The test is described as follows: qHTS assay to identify small molecule agonists of the androgen receptor (AR) signaling pathway (AID 743036; active = well fitted activation curve with a large enough effect in the signal ratio in the repeat runs, with a control signal flat, not every such curve was filed as active; inconclusive = weak or mixed curves, or effect the other way; inactive = no such curve, though single readings can be large or run the other way; the % refers to the signal ratio). The procedure, abridged:
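Following a 4 h settling period, AR-UAS-bla HEK293 cells were dosed with compounds for 16 h at 37C. A 2 h room-temperature incubation with LiveBLAzer B/G FRET substrate preceded the fluorescence measurement.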

Test [19] deals with Estrogen receptor (Homo sapiens) (UniProt P03372). The test is described as follows: qHTS assay to identify small molecule agonists of the estrogen receptor alpha (ER-alpha) signaling pathway using the BG1 cell line (AID 743079). Note: nearly all actives have a fitted effect of over 20% in size. Note: potency is the fitted concentration of half-maximal effect.
Sequence of Estrogen receptor (Homo sapiens) (P03372 whole entry, looked up): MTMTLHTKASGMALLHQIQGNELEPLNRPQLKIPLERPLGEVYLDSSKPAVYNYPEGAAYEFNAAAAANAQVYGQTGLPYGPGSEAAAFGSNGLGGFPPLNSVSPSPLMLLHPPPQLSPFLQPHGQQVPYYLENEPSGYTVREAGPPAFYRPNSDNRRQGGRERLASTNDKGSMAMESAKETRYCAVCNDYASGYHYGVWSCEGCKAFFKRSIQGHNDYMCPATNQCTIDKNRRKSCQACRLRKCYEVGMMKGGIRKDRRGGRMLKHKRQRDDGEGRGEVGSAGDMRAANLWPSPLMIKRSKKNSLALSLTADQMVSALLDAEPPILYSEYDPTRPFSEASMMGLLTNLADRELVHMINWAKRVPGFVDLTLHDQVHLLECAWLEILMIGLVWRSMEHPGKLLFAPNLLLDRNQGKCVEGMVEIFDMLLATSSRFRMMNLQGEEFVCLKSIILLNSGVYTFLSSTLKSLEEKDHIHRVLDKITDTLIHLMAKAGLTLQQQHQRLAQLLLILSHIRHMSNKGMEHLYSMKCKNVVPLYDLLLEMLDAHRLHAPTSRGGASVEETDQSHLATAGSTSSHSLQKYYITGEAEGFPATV

Sequence of Aromatase (Homo sapiens) (P11511 whole entry, looked up): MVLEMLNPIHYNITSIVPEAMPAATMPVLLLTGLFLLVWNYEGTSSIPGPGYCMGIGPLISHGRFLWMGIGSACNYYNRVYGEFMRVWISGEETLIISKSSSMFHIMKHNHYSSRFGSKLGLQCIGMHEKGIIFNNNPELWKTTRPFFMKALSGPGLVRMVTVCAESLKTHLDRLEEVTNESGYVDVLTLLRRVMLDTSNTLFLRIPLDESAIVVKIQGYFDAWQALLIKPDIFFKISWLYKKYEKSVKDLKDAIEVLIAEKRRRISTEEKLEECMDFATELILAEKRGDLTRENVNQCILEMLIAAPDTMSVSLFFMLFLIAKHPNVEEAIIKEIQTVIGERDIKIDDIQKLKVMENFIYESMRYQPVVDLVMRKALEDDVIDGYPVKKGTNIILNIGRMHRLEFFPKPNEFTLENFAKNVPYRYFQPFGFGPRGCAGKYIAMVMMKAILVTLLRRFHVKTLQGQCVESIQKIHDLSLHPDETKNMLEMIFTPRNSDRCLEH
Sequence of Androgen receptor (Homo sapiens) (P10275 whole entry, looked up): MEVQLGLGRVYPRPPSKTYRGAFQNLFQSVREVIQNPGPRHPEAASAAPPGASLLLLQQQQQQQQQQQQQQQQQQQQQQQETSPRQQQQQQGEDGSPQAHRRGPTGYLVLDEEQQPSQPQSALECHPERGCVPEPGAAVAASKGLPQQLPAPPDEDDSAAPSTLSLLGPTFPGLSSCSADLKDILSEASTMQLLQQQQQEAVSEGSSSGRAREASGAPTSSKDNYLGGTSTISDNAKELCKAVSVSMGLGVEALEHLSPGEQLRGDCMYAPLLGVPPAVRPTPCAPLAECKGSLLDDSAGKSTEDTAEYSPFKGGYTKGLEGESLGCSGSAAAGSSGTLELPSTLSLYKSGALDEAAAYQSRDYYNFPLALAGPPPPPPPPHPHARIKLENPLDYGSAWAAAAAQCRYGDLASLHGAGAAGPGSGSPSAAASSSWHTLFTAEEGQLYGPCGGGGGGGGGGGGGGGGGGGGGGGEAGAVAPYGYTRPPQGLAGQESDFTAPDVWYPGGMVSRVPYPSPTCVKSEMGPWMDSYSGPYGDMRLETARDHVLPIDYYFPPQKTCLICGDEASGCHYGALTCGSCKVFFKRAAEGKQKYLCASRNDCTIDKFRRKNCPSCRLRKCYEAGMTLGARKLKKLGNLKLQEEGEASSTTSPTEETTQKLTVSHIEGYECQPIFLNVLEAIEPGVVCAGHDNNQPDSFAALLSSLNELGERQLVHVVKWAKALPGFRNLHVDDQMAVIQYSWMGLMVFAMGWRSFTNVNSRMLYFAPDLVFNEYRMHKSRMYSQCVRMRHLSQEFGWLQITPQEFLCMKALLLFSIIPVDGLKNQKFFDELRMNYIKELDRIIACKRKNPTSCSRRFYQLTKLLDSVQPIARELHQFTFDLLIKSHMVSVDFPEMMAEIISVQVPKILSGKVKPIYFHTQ

As to `C1CCC(C(CC2CCCCN2)C2CCCCC2)CC1` (stereo not given), the Potency was 21.3 µM (active) in test [1]; 2.66 µM (active) in [2]; 4.73 µM (active) in test [3]; 5.96 µM (active) in test [4]; 23.9 µM (active) in test [5]; 18.8 µM (active) in [7]. Further, the Potency in test [8] was 13.3 µM (active); in test [9] it was 4.73 µM (active); in test [10], 5.96 µM (active); in test [11] it was 21.3 µM (active). For the same compound, the compound was classed as inactive in test [6].
As for `CC(C)C(=O)Nc1ccc([N+](=O)[O-])c(C(F)(F)F)c1`, the Potency result in [1], in test [7], in test [9], in test [12], in test [11] and in test [14] was “inactive” throughout. Besides, the Potency entry in [16] was “inactive”. Also, the Potency in test [2] was 13.3 µM (active) and 44.5 µM (active) and 19.3 µM (active); in [3], 29.8 µM (active) and 25 µM (active) and 30.6 µM (active); in [4] it was 18.8 µM (active) and 22.3 µM (active) and 19.3 µM (active); in [5], “inactive and 25.2 µM (active) and 49 µM (active)”; in test [10], 62.9 µM (active); in test [13] it was “inactive and 49 µM [inhibitor] (active)”. The Potency in test [15] was 29.8 µM (active) and 49.9 µM (active); in the test with Aromatase (Homo sapiens), “inactive and 62.9 µM (active)”.
With `CC(=O)CC(c1ccccc1)c1c(O)c2ccccc2oc1=O` (stereo not given), the Potency entry in [1], in [2], in [3], in [4], in test [5] and in [7] was “inactive” throughout. Also, the Potency result in test [9], in test [10], in [12], in test [11] and in [16] was “inactive” in each case.
In the case of `CCCCOC(=O)c1ccc(O)cc1`, the Potency entry in [1], in [2], in [5], in test [17], in test [7] and in test [8] was “inactive” in each case. Moreover, the Potency entry (in test [9]; in test [10]; in test [12]; in [11]; in [16]; with Aromatase (Homo sapiens)) was “inactive” throughout. In addition, the Potency entry is “inactive and 61.1 µM (active)” in test [3]; “inactive and 61.1 µM (active)” in test [4]. Moreover, the compound was classed as inactive in test [18] and in [6].
As for `COc1ccc(C(Cl)=C(c2ccc(OC)cc2)c2ccc(OC)cc2)cc1`, the Potency entry in [1], in test [5], in test [7], in test [9], in test [12] and in test [11] was “inactive” each time. For the same compound, the Potency entry in [14], in [19] and in test [16] was “inactive” each time. For the same compound, the Potency in [2] was 23.7 µM (active) and 24.3 µM (active); in test [3] it was 29.8 µM (active) and 48.3 µM (active) and 27.3 µM (active); in test [4] it was 26.6 µM (active) and 60.8 µM (active) and 24.3 µM (active); in test [10], 11.9 µM (active) and 6.08 µM (active) and 7.7 µM (active); in test [13] it was 1.51 µM [inconclusive] (active) and 1.54 µM [inconclusive] (active) and 1.23 µM [inconclusive] (active); in test [15] it was 18.8 µM (active) and 12.1 µM (active) and 9.69 µM (active). Moreover, the Potency with Aromatase (Homo sapiens) is 8.59 µM (active) and 12.2 µM (active).
Consider `CCOC(N)=O`, for which the Potency entry in test [1], in test [2], in test [3], in test [4], in test [5] and in test [7] was “inactive” each time. Further, the Potency result in test [9], in [10], in test [12], in [13], in test [11] and in [14] was “inactive” throughout. Besides, the Potency result (in test [19]; in test [15]; in test [16]; with Aromatase (Homo sapiens)) was “inactive” in each case.
For the compound `Nc1c(N=Nc2ccc(-c3ccc(N=Nc4cc(S(=O)(=O)O)c5ccccc5c4N)cc3)cc2)cc(S(=O)(=O)O)c2ccccc12`, the Potency result in test [1], in test [5], in test [12] and in test [11] was “inactive” each time. Moreover, the Potency entry is “inactive and 6.85 µM (active)” in test [2]; “inactive and 34.3 µM (active)” in [3]; 54.4 µM (active) in [4]; 26.6 µM (active) and 30.6 µM (active) in test [7]; 16.8 µM (active) and 27.3 µM (active) in test [9]; 10.6 µM (active) and 30.6 µM (active) in [10]. Also, the Potency in test [16] was 13.3 µM (active) and 24.3 µM (active).
With `Nc1c2c(nc3ccccc13)CCCC2`, the Potency result in test [1], in test [5], in test [7], in test [9], in test [10] and in test [12] was “inactive” throughout. The Potency entry (in test [13]; in test [11]; in test [14]; in [16]; in the test with Aromatase (Homo sapiens)) was “inactive” each time. Besides, the Potency entry is “inactive and 27.3 µM (active)” in test [2]; “inactive and 27.3 µM (active)” in [3]; “inactive and 19.3 µM (active)” in test [4]; “inactive and 24.3 µM (active)” in test [19].
`Cc1ncc([N+](=O)[O-])n1CCO`: the Potency result in [1], in test [2], in test [3], in [5], in test [7] and in [9] was “inactive” each time. The Potency entry in [10], in test [12], in test [13], in [11], in [14] and in [19] was “inactive” in each case. Besides, the Potency entry (in test [15]; in test [16]; with Aromatase (Homo sapiens)) was “inactive” each time. The Potency entry in test [4] is “inactive and 61.1 µM (active)”.
With `NC1CCCCC1`, the Potency entry in [1], in test [2], in [5], in [7], in test [9] and in test [10] was “inactive” throughout. Also, the Potency entry in test [12], in [13], in test [11], in test [14], in test [19] and in test [15] was “inactive” in each case. Further, the Potency result (in test [16]; in the test with Aromatase (Homo sapiens)) was “inactive” throughout. Besides, the Potency in test [3] was 54.8 µM (active) and inactive; in test [4], 61.5 µM (active) and inactive.
Regarding `O=S1(=O)OC(c2ccc(O)cc2)(c2ccc(O)cc2)c2ccccc21`, the Potency result in test [1], in test [2], in test [3], in test [5], in [10] and in test [12] was “inactive” each time. Besides, the Potency entry (in test [13]; in test [11]; in [14]; in [15]; with Aromatase (Homo sapiens)) was “inactive” throughout. In addition, the Potency entry in test [4] was “inactive and 43.3 µM (active)”; in [7], 48.6 µM (active) and 61.1 µM (active); in test [9] it was 27.3 µM (active); in test [19] it was 15 µM (active) and inactive; in test [16], 13.3 µM (active) and 27.3 µM (active) and 17.2 µM (active).
Take `NS(=O)(=O)c1cc2c(cc1Cl)NCNS2(=O)=O`: the Potency entry in [1], in [2], in test [3], in test [4], in [5] and in test [7] was “inactive” in each case. The Potency entry in test [9], in test [10], in [12], in test [13], in test [11] and in test [14] was “inactive” throughout. For the same compound, the Potency result (in test [19]; in test [15]; in [16]; in the test with Aromatase (Homo sapiens)) was “inactive” in each case.
